Source: PubChem (several laboratories)
CHT allo act: allosteric activators of human choline transporter CHT. Q9GZV3. actives 0.49% (n = 310,000). AID 488977. CHT-expressing cells, membrane potential dye, choline EC20; stronger effect = higher value; LV-AA mutant CHT in HEK293 cells. B-score at 10 µM;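 active means initial fluorescence not abnormally high and integrated response B-score, plate-corrected, over 3 SD above library mean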
Target sequence (Q9GZV3 whole entry, looked up): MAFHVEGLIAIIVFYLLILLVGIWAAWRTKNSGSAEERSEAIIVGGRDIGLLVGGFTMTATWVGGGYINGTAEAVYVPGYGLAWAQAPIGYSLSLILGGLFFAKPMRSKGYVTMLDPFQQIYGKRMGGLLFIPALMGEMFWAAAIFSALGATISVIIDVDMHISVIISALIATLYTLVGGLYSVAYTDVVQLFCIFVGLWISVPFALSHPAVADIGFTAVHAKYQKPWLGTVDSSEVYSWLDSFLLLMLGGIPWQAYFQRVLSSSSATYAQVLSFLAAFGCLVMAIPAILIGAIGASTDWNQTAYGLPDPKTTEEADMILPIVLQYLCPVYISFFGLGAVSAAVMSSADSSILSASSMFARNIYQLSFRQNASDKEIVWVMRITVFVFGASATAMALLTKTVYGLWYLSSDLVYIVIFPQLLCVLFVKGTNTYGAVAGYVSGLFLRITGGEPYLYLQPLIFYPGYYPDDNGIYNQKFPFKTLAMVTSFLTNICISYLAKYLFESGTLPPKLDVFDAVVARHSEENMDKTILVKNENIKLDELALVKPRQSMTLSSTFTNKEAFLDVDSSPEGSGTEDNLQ
NALP1 yeast inh: NALP1 inhibition; S. cerevisiae NALP1/ASC/caspase-1 growth, X-gal OD620, 72 h; inhibition, % at 10 µM; actives 0.61% (n = 280,000); AID 2071; in the data active means inhibition mostly above about 24%, no sharp cut-off; inactive means mostly below about 32%
CHT block: inhibits the human high affinity choline transporter | Q9GZV3 | CHT-expressing cells, membrane potential dye, choline response; stronger effect = lower value | B-score at 10 µM | actives 0.86% (n = 310,000) | AID 488975;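 active means B-score over 3 SD under the library average, and starting fluorescence ratio not unusually high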;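 further: choline stimulus applied at its EC90 after an EC20 pre-addition; B-score computed on integrated fluorescence ratio after choline addition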
SUMO Mot1 rescue: inhibitors of SUMOylation pathway: yeast Mot1-301 growth rescue. S. cerevisiae Mot1-301 growth rescue, ATP luminescence, 38.5C; percent above DMSO median, 100 means doubled. actives 1% (n = 320,000). growth rescue, % at 18.8 µM;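 active means every valid replicate shows activation above 250% relative to neutral control wells; inactive means the rest, any valid replicate at or below 250%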
A1 inh: inhibitors of the anti-apoptotic protein A1, read as caspase activation; MEF A1-2A-BIM cells, Caspase-Glo 3/7 luminescence, 3 h; percent of clofoctol response, vehicle zero; caspase activation, % (test concentration not listed); actives 0.066% (n = 330,000); AID 2462;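 active means over half of replicate activation scores above 10%, or exactly half above 10 with the replicate mean above 10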
NLRP3 yeast inh: inhibitors of NALP3 inflammasome in yeast. Yeast reconstituted NLRP3/ASC/caspase-1, beta-gal luminescence, 24 h. inhibition, % at 10 µM. actives 0.39% (n = 330,000). AID 2825;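 active means inhibition of 50% or more; inactive means inhibition below 50%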
Hits are given with their value; . = inactive; / = no result shown. A selection: hits, their analogues and other compounds. The true share with any hit is near 3%.

SMILES	CHT allo act	NALP1 yeast inh	CHT block	SUMO Mot1 rescue	A1 inh	NLRP3 yeast inh
COc1ccc(C(C(=O)NC2CCCCC2)N(Cc2cccnc2)C(=O)c2snc(C(N)=O)c2N)cc1 (centres undefined)	.	.	.	.	.	.
CC[n+]1c(/C=C(\C)OC)sc2ccccc21	/	.	/	/	/	.
O=C(CN1c2cccc3cccc(c23)S1(=O)=O)Nc1ccccc1Br	/	/	/	.	.	.
O=C(CNC(=O)c1nc[nH]c1C(=O)N1CCNCC1)OCc1ccccc1	.	/	.	.	.	.
Fc1cc2[nH]c(=S)[nH]c2c(Br)c1N1CCSCC1	.	.	.	.	.	.
CS(=O)(=O)N1CCC(Oc2ccccc2C(=O)NC(C2CC2)C2CC2)CC1	.	.	.	834	.	.
COc1ccc(N(C(=O)CCl)C(C(=O)NCCc2ccccc2)c2cccs2)cc1Cl (centres undefined)	.	.	.	264	.	/
CCC(O)CNc1nc(SC)nc2sc3c(c12)CCN(C)C3 (centres undefined)	7.1	.	.	.	.	.
COc1ccc(NC(=O)c2ccccc2NS(=O)(=O)c2ccc(C)cc2)c([N+](=O)[O-])c1	.	.	.	823	.	.
COc1cc2c(C(=O)NCCCN3CC(C)CC(C)C3)cn(CC(C)C)c(=O)c2cc1OC (centres undefined)	.	.	-5.77	.	.	.
COc1cccc(N2CCN(c3ncnc4c3[nH]c3ccccc34)CC2C)c1 (centres undefined)	.	.	.	523	.	.
COc1ccccc1OCC(=O)NCCSCc1cccc(Cl)c1	.	48	.	.	.	.
Cc1ccsc1C1Nc2ccc3ncccc3c2C2=C1C(=O)CCC2 (centres undefined)	.	.	.	.	.	.
CN1CCN(C(=S)Nc2ccc(Cl)c(Cl)c2)CC1	.	48	.	.	.	.
Cc1ccc(C2(C(F)(F)F)N=C3Sc4cc(C)ccc4N3C(=O)N2)cc1 (centres undefined)	.	36	.	.	.	.
O=C(Cc1ccccc1)Nc1ccc2oc(=O)ccc2c1	.	36	.	.	.	.
COc1cc(S(=O)(=O)N2CCN(C)CC2)c(OC)cc1Cl	.	.	.	.	.	.
COc1ccc(OC)c(NC(=O)Cc2coc3ccc4ccccc4c23)c1	.	.	.	497	.	.
CC(C)N(C(=O)Cn1c(SCC(=O)NCc2ccc3c(c2)OCO3)nc2ccccc21)C(C)C	.	.	.	307	.	.
CNCCCOc1ccc(C(C)(C)c2ccccc2)cc1	/	.	/	/	/	/
Cn1c(O)c(N=NC(=O)CNC(=O)/C=C/c2ccccc2)c2ccccc21	.	37	.	.	.	.
Nc1ccc(Oc2ccc3c(c2)C(=O)N(CC2CCCO2)C3=O)cc1 (centres undefined)	.	.	.	284	.	.
CN1CCC(N(C)C(=O)c2cc(S(=O)(=O)N(C)c3ccccc3)ccc2Cl)CC1	/	/	/	.	.	.
CCOC(=O)C1(Cc2ccccc2)CCN(Cc2ccon2)CC1	.	.	.	.	.	.
Cc1cc(C(=O)Nc2cccc(O)c2)c(C)o1	.	35	.	.	.	.
SMILES	CHT allo act	NALP1 yeast inh	CHT block	SUMO Mot1 rescue	A1 inh	NLRP3 yeast inh
Cc1ccc(S(=O)(=O)/N=c2\ccc(Cl)cn2C(F)F)cc1	.	38	.	.	.	.
Oc1c(C(c2ccccc2)N2CCCCC2)sc2ncnn12 (centres undefined)	.	.	.	462.3	.	.
COc1cccc(N2C(=O)C3C(C2=O)C3(c2ccccc2)c2ccccc2)c1 (centres undefined)	.	32	.	.	.	.
Cc1cnn(C(=O)c2cc(-c3ccccn3)nc3ccc(Cl)cc23)c1	.	41.4	.	.	.	.
CCOc1cc(/C=C2/C(=N)N3C(=NC2=O)SN=C3S(C)(=O)=O)ccc1OS(=O)(=O)c1ccccc1	.	.	-5.6	.	.	.
Cc1ccc(/C=C/S(=O)(=O)NCCC(=O)NCc2ccc(F)cc2)cc1	/	/	/	.	.	.
COCCCNCCOc1ccc(C(C)(C)c2ccccc2)cc1	.	46.2	.	824.2	.	.
c1ccc(COc2ccc(-c3sc(Nc4ccccc4)n[n+]3-c3ccccc3)cc2)cc1	7.99	.	.	.	.	.
Cc1ccc(NC(=O)c2ccc(Cl)c(S(=O)(=O)NCC3CCCO3)c2)c(O)c1 (centres undefined)	.	.	.	.	.	.
CC1CC(C)CN(CCCNS(=O)(=O)c2ccc3c(c2)oc(=O)n3C)C1 (centres undefined)	.	.	.	.	.	.
Cc1ccc(C2=N/C(=C\N3CCCCC3)C(=O)O2)cc1	.	38	.	.	.	.
CC12CC(O)C3c4ccc(O)cc4CCC3C1CCC2=O (centres undefined)	.	.	.	/	.	.
Cc1ccc(NC(=O)c2ccc(OCc3c(C)noc3C)cc2)cc1C	/	/	/	.	.	.
O=C(CN1C(=O)c2ccccc2S1(=O)=O)Nc1cc(S(=O)(=O)N2CCCCC2)ccc1Cl	/	/	/	/	/	.
CCOc1cccc2sc(N(CCN(CC)CC)C(=O)c3cccc(N4C(=O)CCC4=O)c3)nc12	.	/	.	290	.	.
Cn1c(=O)c(=O)n(C)c2cc(N3CCCC3)c(NS(=O)(=O)c3ccc(F)cc3)cc21	.	.	.	.	.	.
COc1cc(CNCCc2ccc(F)cc2)ccc1OCc1ccc(Cl)nc1	.	.	-5.9	.	.	.
Cc1ccc(-c2cc(N)n(-c3ccc(F)cc3)n2)cc1	.	29	.	.	.	.
COc1cccc(CN2CCNC(=O)C2CC(=O)NCCn2nc(C)cc2C)c1OC (centres undefined)	.	.	.	.	.	.
CCCOC(=O)c1ccc(NC(=O)c2ccc(Br)o2)cc1	.	61	.	.	.	.
OC(CSc1c(Cl)cccc1Cl)CN1CCN(c2ccccc2F)CC1 (centres undefined)	.	60	.	.	.	.
CC(=O)c1ccc(Oc2ccc(C(C)=O)cc2)cc1	.	.	.	.	.	.
CC(C)N(C(=O)[C@H]1CC(CC(=O)NCC23CC4CC(CC(C4)C2)C3)C(=O)N2CCc3c([nH]c4ccccc34)[C@]12C)C(C)C (some centres undefined)	/	/	/	/	/	.
CCNc1nc(Oc2ccc(F)cc2)cc(C(F)(F)F)n1	.	.	.	943	.	.
CCCN(CC(=O)Nc1ccccc1OC)C(=O)c1ccc(COc2ccccc2)o1	/	/	/	.	.	.
SMILES	CHT allo act	NALP1 yeast inh	CHT block	SUMO Mot1 rescue	A1 inh	NLRP3 yeast inh
CC(C)NC(=O)c1ccccc1NC(=O)CS(=O)(=O)Cc1ccccc1	.	35.7	.	.	.	.
CCOc1ccc(S(=O)(=O)N2CCCC(C(=O)N3CCOCC3)C2)cc1C (centres undefined)	.	.	.	.	.	.
CCC(C(=O)Nc1cnccn1)c1ccccc1 (centres undefined)	.	21.7	.	.	.	.
Cc1cccc(NC(=O)Nc2ccccc2[N+](=O)[O-])n1	.	.	.	.	.	.
Cc1cc2ccccn2c1C(=O)c1ccc([N+](=O)[O-])cc1[N+](=O)[O-]	.	.	.	317	.	.
COCCSc1nc2sc3c(c2c(=O)n1-c1ccccc1)CCN(C)C3	7.5	.	.	.	.	.
CCN(C(=O)COC(=O)c1cc(-c2ccc3cc(OC)ccc3c2)nc2ccccc12)C1CCS(=O)(=O)C1 (centres undefined)	.	.	.	.	.	.
CCCc1nnc(NC(=O)CN2C(=O)c3ccccc3C2=O)s1	.	44	.	.	.	.
